Data on 13 molecules can be found in PubChem BioAssay (NCATS).

Structures are written as SMILES. Values joined by “and” are separate entries in the source; they are usually repeats but may differ in a detail not shown here. Identical values can stand only once. A number with no mark means an inactive call. Records with an inconclusive call do not appear. Active and inactive are the calls of the source. Unless noted, calls follow the shape of the dose curve; as a rule, active = well fitted curve in the direction sought with a large enough effect; inconclusive = small, poorly fitted or top-dose-only effect, or another doubt; inactive = no such curve, though single readings can be large; an effect the other way counts as inactive or inconclusive.

Experiment [1] in a line: qHTS for Activators of Parkin Expression: LOPAC Validation Assay (NLuc Reporter) (AID 720572;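 also: 0% = DMSO and 100% = positive control compound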). A digest of the protocol:
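Neuronal line stably carrying a FLuc/NLuc coincidence reporter under the Parkin promoter, seeded 24 h, then dosed in 7-point series for 24 h at 37 C. NLuc luminescence read after FLuc; normalized to DMSO and positive control (100%).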

The target of experiment [2] is T1, Hexokinase-4 (Homo sapiens) + Glucokinase regulatory protein (Homo sapiens) (UniProt P35557+Q14397). Put plainly: qHTS assay for inhibitors of recombinant human GCK-GKRP interaction: Diaphorase-coupled assay (AID 743205). A digest of the protocol: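 Resorufin fluorescence (525/590 nm), read each minute over 30 min, reports GCK activity coupled via G6PDH and diaphorase. Reaction: 10 nM GST-GCK, 10 nM FLAG-GKRP, 5 mM glucose, 0.4 mM ATP, 0.15 mM NADP+, 0.1 mM resazurin.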
T1 sequence (P35557 whole entry, looked up): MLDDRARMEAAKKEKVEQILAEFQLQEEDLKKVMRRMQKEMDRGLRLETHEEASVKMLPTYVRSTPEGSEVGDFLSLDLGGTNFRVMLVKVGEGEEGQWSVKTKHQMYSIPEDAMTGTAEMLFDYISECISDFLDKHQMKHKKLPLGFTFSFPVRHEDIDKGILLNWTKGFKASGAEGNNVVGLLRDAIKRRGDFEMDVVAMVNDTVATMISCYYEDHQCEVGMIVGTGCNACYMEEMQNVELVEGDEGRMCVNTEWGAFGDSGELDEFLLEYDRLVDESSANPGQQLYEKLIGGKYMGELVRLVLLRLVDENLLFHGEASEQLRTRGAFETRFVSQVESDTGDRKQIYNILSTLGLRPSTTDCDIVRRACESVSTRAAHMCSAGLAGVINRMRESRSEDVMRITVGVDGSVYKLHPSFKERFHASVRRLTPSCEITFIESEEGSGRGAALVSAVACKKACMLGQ
T1 sequence (Q14397 whole entry, looked up): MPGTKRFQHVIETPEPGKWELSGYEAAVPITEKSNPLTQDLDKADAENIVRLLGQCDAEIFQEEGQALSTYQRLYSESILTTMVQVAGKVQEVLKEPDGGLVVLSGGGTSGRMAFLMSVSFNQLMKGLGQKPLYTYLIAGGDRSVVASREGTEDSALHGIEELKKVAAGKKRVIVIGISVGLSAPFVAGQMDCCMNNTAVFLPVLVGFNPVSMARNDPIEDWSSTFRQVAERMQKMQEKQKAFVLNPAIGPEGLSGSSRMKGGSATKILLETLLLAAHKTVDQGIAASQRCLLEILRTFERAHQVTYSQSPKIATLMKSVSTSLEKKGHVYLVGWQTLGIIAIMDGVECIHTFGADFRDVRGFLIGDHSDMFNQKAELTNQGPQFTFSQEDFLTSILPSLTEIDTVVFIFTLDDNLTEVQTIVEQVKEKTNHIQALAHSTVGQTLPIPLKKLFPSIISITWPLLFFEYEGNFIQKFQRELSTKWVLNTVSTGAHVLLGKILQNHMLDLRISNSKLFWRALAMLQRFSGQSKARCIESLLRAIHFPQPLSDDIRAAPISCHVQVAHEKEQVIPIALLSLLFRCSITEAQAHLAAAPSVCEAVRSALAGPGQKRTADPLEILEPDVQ
(In general: qHTS replaces the single test concentration by a dilution series.)

In experiment [3] the target is T1, Hexokinase-4 (Homo sapiens) + Glucokinase regulatory protein (Homo sapiens). As to the kind of experiment: qHTS assay for inhibitors of recombinant human GCK-GKRP interaction: ADP-Glo assay (AID 743206).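 Also: plate controls were DMSO plus enzyme for no effect and no enzyme for full effect.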 The method in brief: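 GST-GCK and FLAG-GKRP (15 nM each in the dispensed mix, with 2 uM S6P) react with 0.4 mM ATP and 5 mM glucose (final) in Hepes pH 7.6 for 60 min at room temperature. ADP is measured by ADP-Glo luminescence.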

Experiment [4] shares this target. Put plainly: qHTS assay for inhibitors of recombinant human GCK-GKRP interaction: HTRF assay (AID 743207).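 Also: 0% = DMSO with GCK present and -100% = DMSO wells lacking GCK.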 The method in brief: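 HTRF read-out (ex 320 nm; 615/665 nm emission) after 60 min RT equilibration of 5 nM GST-GCK, 5 nM FLAG-GKRP, 2 uM S6P, compound and anti-FLAG/anti-GST detection antibodies; signal normalized between DMSO wells with and without GCK.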

Experiment [5] is described as follows: qHTS assay for measurement of the activity of small molecule inhibitors on Zika virus induced Caspase-3 activity in human iPSC derived neural progenitor cells (hNPCs) (AID 1224857). Also: nearly all actives have a fitted effect of over 65% in size. Also: potency is read from the fitted curve at half-maximal effect. A digest of the protocol: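 After overnight (16–20 h) culture at 350 cells/well, hNPCs get compound, then ZIKV 2 FFU/cell one hour later. Six hours on, Caspase-Glo 3/7 is added and luminescence measured.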

Experiment [6] can be described thus: qHTS assay for measurement of the activity of small molecule inhibitors on Zika virus induced Caspase-3 activity in human astrocytoma cells (AID 1224859).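 Also: plate controls were ZIKV-infected untreated cells for no effect and uninfected cells for full effect.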 A digest of the protocol:
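Inhibition of Zika-induced caspase-3/7 activity: SNB-19 cells, 1 h compound pretreatment, ZIKV 2 FFU/cell for 6 h at 37 C, Caspase-Glo luminescence read-out.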

Experiment [7] in a line: qHTS for Activators of Parkin Expression: LOPAC Validation Assay (FLuc Reporter) (AID 720573;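 also: 0% = DMSO and 100% = positive control compounds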). The method in brief: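 FLuc luminescence read-out from a neuronal line expressing a Parkin-promoter-driven coincidence reporter. Cells treated 24 h at 37 C, 5% CO2 with compounds at 7 concentrations; signal increase normalized to DMSO and positive control.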
Experiment [8] can be described thus: qHTS Assay for Identifying Gametocytocidal Compounds (AID 743244). Also: potency is read from the fitted curve at half-maximal effect.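 As to max response: % is scaled to controls: 0 for no effect and ±100 for the full control effect; actives lower the fluorescent signal which means gametocytes are killed.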 The conditions noted are these: P. falciparum 3D7 stage III-V gametocytes, alamarBlue, 72 h; max response: hits give low values. A digest of the protocol:
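Using 20,000 stage III–V 3D7 gametocytes per well, compounds were incubated 72 h under 37 °C/5% CO2. Viability was then assessed by 24 h alamarBlue reduction, measured fluorometrically at 525/598 nm.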

A short description of experiment [9]: qHTS assay for small molecule agonists of the antioxidant response element (ARE) signaling pathway measured by Nrf2-dependant transcriptional activity (AID 720636; active = well fitted curve in the direction sought with a large enough effect in the repeat runs; an effect the other way counts as inactive or inconclusive;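 also: HepG2 cells with an ARE-driven luciferase reporter; % of control where 0% means no effect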). The method in brief: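 In HepG2 cells engineered with an Nrf2-responsive luciferase gene, ARE induction was quantified as luminescence after 16 hr compound treatment at 37 C.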
Experiment [10] in a line: qHTS assay for small molecule agonists of the antioxidant response element (ARE) signaling pathway measured by Nrf2-dependant transcriptional activity - cell viability counter screen (AID 720653; active = well fitted curve in the direction sought with a large enough effect in the repeat runs; an effect the other way counts as inactive or inconclusive; also: % is scaled to controls: 0 for no effect and ±100 for the full control effect). The following applies: ARE-bla HepG2 viability, CellTiter-Glo ATP luminescence, 16 h; max response: hits give low values. The method in brief:
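ARE-bla HepG2 cells (2,000/well) rested 5 hrs at 37C/5% CO2, then exposed to compounds in DMSO for 16 hrs. Viability was read in the same wells as intracellular ATP by luminescence, 30 min at room temperature after reagent addition.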

Experiment [11] is described as follows: qHTS assay for cell viability of HEK293 cells (AID 743288). Also: % is scaled to controls: 0 for no effect and ±100 for the full control effect; nearly all actives have a fitted effect of over 50% in size. The following applies: ATP luminescence (CellTiter-Glo), 18 h; max response: hits give low values. The method in brief:
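Environmental chemicals tested in qHTS format against parental HEK293 cells; 18 h treatment, 37 C; read-out ATP luminescence (CellTiter-Glo), 30 min RT development.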

Experiment [12] is described as follows: qHTS assay for cell viability of the p53RE-bla HCT-116 cell line (AID 743292). Also: % is scaled to controls: 0 for no effect and ±100 for the full control effect; nearly all actives have a fitted effect of over 55% in size. The method in brief:
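Intracellular ATP of p53RE-bla HCT-116 cells measured by luciferase luminescence following 16 h compound incubation at 37 C; DMSO-only wells served as vehicle controls.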

Experiment [13] in a line: qHTS assay for small molecule antagonists of the retinoid-related orphan receptor gamma (ROR-gamma) signaling pathway - cell viability counter screen (AID 720652; active = well fitted curve in the direction sought with a large enough effect in the repeat runs; an effect the other way counts as inactive or inconclusive;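 also: CHO reporter cells with doxycycline-induced ROR-gamma expression; series mostly up to about 92 µM; compound exposure lasted 16 hr before ATP read; % is scaled to controls: 0 for no effect and ±100 for the full control effect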). A digest of the protocol:
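CHO cells carrying TET-inducible ROR and RORE-luciferase reporter, plated 5 hr, then dosed with compound plus doxycycline. After 16 hr at 37 C, viability read as intracellular ATP by CellTiter-Glo luminescence.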

Regarding `CN1CCc2cc(NC(=O)Nc3cccnc3)ccc21`, the Potency entry in experiment [1], in [3], in experiment [4], in experiment [5] and in experiment [6] was “inactive” each time. Also, the result in [2] was inactive.
For `C#C[C@]1(O)CC[C@H]2[C@@H]3CCC4=Cc5oncc5CC4(C)[C@H]3CCC21C` (some centres undefined), the Potency result in [1], in experiment [7], in experiment [3] and in experiment [5] was “inactive” throughout.
Take `S=C(S)OC1CC2CC1C1CCCC21` (centres undefined): the Potency result in experiment [1], in experiment [7], in experiment [3], in experiment [4], in [5] and in [6] was “inactive” in each case.
Regarding `COc1cc(OC)c(/C=C2/C(=O)Nc3ccccc32)c(OC)c1`, the Potency entry in experiment [1], in experiment [7], in experiment [3], in experiment [5] and in experiment [6] was “inactive” throughout. Moreover, in experiment [8], the max response was 33.5%.
As to `CC1(C)S[C@@H]2[C@H](NC(=O)[C@H](N)c3ccccc3)C(=O)N2[C@H]1C(=O)O`, the Potency result in experiment [9], in [12] and in experiment [5] was “inactive” throughout. In addition, the max response is -0.498% in experiment [10], 0.735% in experiment [8] and 1.44% in experiment [11].
Take `NC[C@@H]1O[C@H](C23CC4CC(CC(C4)C2)C3)Cc2c1ccc(O)c2O`: the Potency entry in experiment [1], in experiment [7], in [3], in experiment [4] and in [5] was “inactive” each time. In [8], the Potency was 1 µM (active).
For `O=C(O)c1cc(=O)c2ccccc2[nH]1`, the Potency entry in [1], in experiment [3], in [4] and in experiment [5] was “inactive” each time. In experiment [2], the result was inactive. Also, the max response in experiment [8] is -5.82%.
Consider `CCCCCCCCCCCCCCCCCC(=O)O`, for which the Potency entry in [9], in experiment [13], in experiment [12] and in experiment [5] was “inactive” each time. Moreover, the max response in experiment [10] is -2.11% and 6.03% and 17.1%; in experiment [8], -10.4%; in [11], -8.42% and -6.66% and -3.76%.
With `O=C1NC(=O)/C(=C/c2ccc(-c3ccc(F)cc3O)o2)S1`, the Potency entry in [1] and in experiment [3] was “inactive” throughout. Further, the result in experiment [2] was inactive. In experiment [8], the max response is -4.42%. For the same molecule, the Potency in experiment [5] was 10 µM (active).
Turning to `O=c1[nH]c2cc([N+](=O)[O-])c([N+](=O)[O-])cc2[nH]c1=O`, the Potency entry in [1], in [7], in [3], in [4], in [5] and in experiment [6] was “inactive” each time. Further, in experiment [8], the max response is 23.7%.
Regarding `Fc1cccc(/C=N/N=C/c2cccc(F)c2)c1`, the Potency entry in experiment [1], in [3], in [4], in [5] and in [6] was “inactive” throughout. In addition, the outcome in experiment [2] was inactive. Moreover, the max response in experiment [8] was 22.7%.
For `Cc1cc(NC2CCCCC2)nc(-n2nc(C)cc2C)n1`, the Potency entry in [1], in experiment [7], in experiment [3], in experiment [4], in [5] and in experiment [6] was “inactive” each time. For the same molecule, the Potency in experiment [8] is 1.18 µM (active).
Consider `CN1[C@@H](CC(=O)c2ccccc2)CCC[C@H]1C[C@H](O)c1ccccc1`, for which the Potency entry in [1], in [7], in experiment [3], in experiment [4] and in experiment [5] was “inactive” throughout. Moreover, the result in experiment [2] was inactive.
